# Compound activity deposited in PubChem by Johns Hopkins Ion Channel Center.
# Rows were chosen to be rich in hits. Some 1.6% of all compounds tested hit in one or more screens of this group.
# KCNQ2 inh – inhibitors of rat KCNQ2 potassium channel | AID 2156 | CHO-K1 KCNQ2, FluxOR thallium flux, 20 min; stronger effect = lower value | B-score at 10 µM | O88943 | 310,000 compounds, 1.1% hits;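 active = fluorescence ratio B-score at most minus 3 library SDs, with starting brightness B-score within 2 library SDs, cut at about -5.5 in these data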
# KCNQ2 pot – potentiators of rat KCNQ2 potassium channel; 310,000 compounds, 0.54% hits; CHO-K1 KCNQ2, FluxOR thallium flux fluorescence; stronger effect = higher value; B-score at 10 µM; AID 2239; O88943;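 active = fluorescence ratio B-score at least 3 SD of library B-scores, with initial fluorescence B-score within 3 of them, cut at about 5.3 in these data; same plate scores as AID 2156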;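 also: B-score of peak minus minimum over baseline fluorescence ratio after K+ and Tl+ stimulus; positive B-score means potentiation of KCNQ2 with more thallium influx and brighter signal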
# Kir21 conf inh – confirmation of mouse Kir2.1 potassium channel inhibitors. AID 2032. 2,300 compounds, 41% hits. Tl flux remaining, % of negative control (stronger effect = lower value), % at 10 µM. Kir2.1-expressing cells, FluxOR thallium flux fluorescence; stronger effect = lower value. shares compounds with KCNQ2 pot;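 active = Primary-screen hit whose thallium flux fell at least 3 control SD below untreated wells in both duplicates, with normal baseline fluorescence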;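 also: 0% = blank wells without stimulus and 100% = stimulated no-compound controls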
# Target sequence (P35561 whole entry, looked up): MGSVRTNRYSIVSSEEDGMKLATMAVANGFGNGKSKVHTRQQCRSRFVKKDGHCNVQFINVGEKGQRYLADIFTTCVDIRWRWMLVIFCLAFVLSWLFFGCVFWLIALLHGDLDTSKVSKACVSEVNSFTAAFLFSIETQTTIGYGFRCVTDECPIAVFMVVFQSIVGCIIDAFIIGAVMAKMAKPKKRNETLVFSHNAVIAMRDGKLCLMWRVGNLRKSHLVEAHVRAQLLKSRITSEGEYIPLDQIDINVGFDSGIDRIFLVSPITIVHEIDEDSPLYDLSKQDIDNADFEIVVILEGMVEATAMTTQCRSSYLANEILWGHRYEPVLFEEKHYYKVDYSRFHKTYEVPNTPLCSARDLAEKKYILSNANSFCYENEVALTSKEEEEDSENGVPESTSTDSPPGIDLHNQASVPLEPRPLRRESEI
# HEK293 ctr – alters thallium flux in parental HEK293 cells, Kir2.1 counter-screen; FluxOR thallium flux fluorescence; 0% = unstimulated blank wells; AID 2105; shares compounds with KCNQ2 pot; FluxOR signal as % of negative control (100 = no effect), % at 10 µM; 2,300 compounds, 19% hits;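 active = dye signal at least 3 control SD above or below untreated wells in both duplicates, raw fluorescence within 3, either direction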;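 also: percent is based on the flux ratio of peak minus minimum fluorescence over baseline F0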
# CHO-K1 ctr – parental CHO-K1 activity in KCNQ2 potentiator counter-screen; shares compounds with KCNQ2 pot; parental CHO-K1 cells, FluxOR thallium flux fluorescence; zero = vehicle mean+3SD, 100% = vehicle-minus-blank window; activity increase over 3SD of controls, % at 10 µM; 1,200 compounds, 43% hits;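 active = signal rise of at least 3 SD above the untreated control mean, in both duplicate wells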;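 also: counter screen of KCNQ2 potentiator hits so any rise reflects channel-independent effects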
# KCNQ1 pot spec – tests whether KCNQ2 potentiators also act on human KCNQ1; shares compounds with KCNQ2 pot; CHO KCNQ1 stable, FluxOR thallium flux fluorescence; beyond 3SD, as % of vehicle-control signal; activation over 3SD threshold, % at 10 µM; 1,200 compounds, 28% hits; AID 2283;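 active = fluorescence ratio rise of at least 3 SD of vehicle wells above their mean, in both replicate wells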;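 also: 0% = vehicle mean plus 3 SD and 100% = vehicle minus unstimulated blank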
# KCNQ2 pot conf – rat KCNQ2 channel potentiator confirmation | shares compounds with KCNQ2 pot | CHO-KCNQ2 cells, FluxOR thallium flux fluorescence | potentiation, less the hit threshold, % at 10 µM | 1,200 compounds, 68% hits | AID 2287;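 active = fluorescence ratio rising 3 SD or more over the vehicle control mean in both replicates, plus primary screen hit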;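 also: peak minus minimum thallium fluorescence divided by baseline after K/Tl stimulus; 0% = vehicle mean plus 3 SD and 100% = vehicle minus unstimulated blank difference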
# Kir21 spec – selectivity of KCNQ2 potentiators: effect on mouse Kir2.1 | shares compounds with KCNQ2 pot | HEK293 Kir2.1, FluxOR thallium flux fluorescence | activity over 3SD threshold, % at 10 µM | 1,200 compounds, 2% hits;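 active = fluorescence ratio rise of at least 3 SD above the vehicle-control mean, seen in both replicates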;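 also: 0% = vehicle mean plus 3 SD and 100% = vehicle minus no-stimulus blank window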
# KCNQ2 W236L pot – potentiates the retigabine-insensitive rat KCNQ2 W236L mutant channel; shares compounds with KCNQ2 pot; CHO KCNQ2-W236L, automated patch clamp current; current increase over 3SD of negative controls (%), stronger effect = higher value, % at 25 µM; 940 compounds, 10% hits; AID 2558;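 active = current increase at least 3 SD of the untreated controls above them in both duplicate recordings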
# Numbers without * were called inactive; i = inactive; . = no result given.
SMILES,KCNQ2 inh,KCNQ2 pot,Kir21 conf inh,HEK293 ctr,others
O=C(NCC1CCCO1)c1ccc(COc2ccccc2)o1 (configuration not stated),i,2.2,.,.,
O=C(O)c1ccc2c(c1)C1C=CCC1C(c1ccncc1)N2 (configuration not stated),i,1.9,.,.,
CN(CCOCCOc1ccc2ccccc2c1)Cc1ccccc1,i,.,17%*,i,
CN1CCN(CCCNC(=O)c2ccc(CSCc3cccc(Cl)c3)o2)CC1,i,1.2,.,.,
CCC(C)Sc1cccc(-c2nc3ccc(C)cn3c2NCc2ccccc2)c1 (configuration not stated),i,.,.,.,
CCC(C)(CCNC(=O)Cc1ccccc1)c1ccccc1OC (configuration not stated),i,.,.,.,
O=C(NC(=S)Nc1cccc2cc(O)ccc12)c1ccccc1Br,i,.,.,.,
CC(C)NCC(O)Cn1c2c(c3ccccc31)CCc1c-2cnn1-c1ccccc1 (configuration not stated),i,.,54%*,i,
Cc1ccc(NC(=O)C2CCN(C(=O)c3ccco3)CC2)cc1C,i,.,.,.,
CCOc1ccc(CCNC(=O)COC(=O)c2cccc(S(=O)(=O)N3CCCC3)c2)cc1OCC,i,.,.,.,
O=C(Cn1nc(-c2ccccc2)c2ccccc2c1=O)NCCO,i,.,.,.,
Cn1c(=O)c2c(nc(CN3CCN(C(c4ccccc4)c4ccccc4)CC3)n2CCCO)n(C)c1=O,i,.,.,.,
Cc1ccc(-c2nc3c(Cl)cc(Cl)cc3c(=O)n2O)cc1,i,17*,i,542%*,CHO-K1 ctr=4.1*;KCNQ1 pot spec=2.4*;KCNQ2 pot conf=102*;Kir21 spec=0.8*;KCNQ2 W236L pot=i
Cc1ccc(C(C[N+](=O)[O-])c2c(-c3ccccc3O)[nH][nH]c2=O)cc1 (configuration not stated),i,.,.,.,
CN(C(=O)COC(=O)c1c2c(nc3ccccc13)CCCC2)c1c(N)n(Cc2ccccc2)c(=O)[nH]c1=O,i,.,.,.,
COc1cc(OC)c(C(=O)OCC(=O)Nc2ccccc2Cl)cc1OC,i,.,.,.,
C=CCn1c(NS(=O)(=O)c2ccccc2)c(S(=O)(=O)c2ccc(C)cc2)c2nc3ccccc3nc21,i,.,.,.,
O=C(Cc1ccccc1)Nc1ccccc1C(=O)N1CCCCCC1,i,0.71,.,.,
CCOc1ccc2[nH]c(=O)c(CN(Cc3cccs3)C(CC)c3nnnn3C(C)(C)CC)cc2c1 (configuration not stated),i,.,.,.,
COc1ccc(-c2oc3ccccc3c(=O)c2OCC(=O)O)cc1,i,0.85,.,.,
CC(c1ccco1)N(C(=O)CSc1ccc(Br)cc1)c1ccccn1 (configuration not stated),i,.,69%*,i,
Cc1ccc(-c2nn(-c3ccccc3)cc2C(=O)O)o1,i,.,.,.,
COc1ccc(-c2c(C(F)(F)F)[nH]n3c(=O)cc(-c4ccccc4)nc23)cc1,i,15*,i,225%*,CHO-K1 ctr=-18;KCNQ1 pot spec=66*;KCNQ2 pot conf=49*;Kir21 spec=-31;KCNQ2 W236L pot=i
ClC(Cl)c1nnc(-c2ccccc2)c(-c2c[nH]c3ccccc23)n1,i,.,.,.,
CCOC(=O)CSc1nc(Cc2ccccc2)nc2ccccc12,i,.,70%*,i,
SMILES,KCNQ2 inh,KCNQ2 pot,Kir21 conf inh,HEK293 ctr,others
[O-]/[N+](=C\c1ccco1)c1ccc(Cl)cc1,i,1.5,.,.,
COc1ccc(NC(=O)CC2C(=O)N(C)C(=S)N2CCc2ccc(F)cc2)cc1 (configuration not stated),i,.,.,.,
CCCCCCn1c(=O)[nH]c2c(c1=O)CCC2,i,0.1,.,.,
OC(CNCC(c1ccc(Cl)cc1Cl)c1c[nH]c2ccccc12)c1ccccc1 (configuration not stated),i,.,.,.,
CC1CCN(S(=O)(=O)c2cn(CC(=O)N3CC(C)CC(C)C3)c(=O)c3ccccc23)CC1 (configuration not stated),i,0.56,.,.,
Cc1cc(Cl)ccc1OCC(=O)N1CCCN(C(=O)COc2ccc(Cl)cc2C)CC1,i,.,.,.,
S=C(Nc1ccc(Cl)cc1Cl)NC1CCN(Cc2ccccc2)CC1,i,0.91,.,.,
CNC(=O)c1cc(S(=O)(=O)N2CC(C)OC(C)C2)ccc1N1CCCCC1 (configuration not stated),i,0.52,.,.,
C/C(=N\NC(=O)c1cc2ccccc2cc1O)c1cccs1,i,7.7*,i,i,CHO-K1 ctr=102*;KCNQ1 pot spec=-13;KCNQ2 pot conf=-13;Kir21 spec=-26
CC(C)Cn1c(SCC(=O)c2ccc(Cl)s2)nnc1-c1ccco1,-6.8*,-6.8,50%*,138%*,
O=C(NC(=S)NCCC1=CCCCC1)c1ccco1,i,12*,i,229%*,CHO-K1 ctr=-9;KCNQ1 pot spec=-26;KCNQ2 pot conf=34*;Kir21 spec=-40;KCNQ2 W236L pot=i
O=C(COc1ccccc1)Nc1nnc(-c2ccc3c(c2)CCCC3)o1,i,.,.,.,
Fc1ccc(NC(=S)Nc2ccccc2N2CCOCC2)cc1Cl,i,.,63%*,134%*,
c1ccc(-c2cn3c(n2)-c2ccccc2C3)cc1,i,0.05,.,.,
COc1cc(NC(=O)c2ccc(=O)[nH]n2)cc(OC)c1OC,i,.,.,.,
Cc1sc2ncn(CC(=O)Nc3cccc(S(N)(=O)=O)c3)c(=O)c2c1-c1ccccc1,i,0.46,.,.,
CCCc1nc(SCC(=O)c2ccccc2)c2c(=O)n(C)c(=O)n(C)c2n1,i,25*,i,i,CHO-K1 ctr=67*;KCNQ1 pot spec=79*;KCNQ2 pot conf=56*;Kir21 spec=-26;KCNQ2 W236L pot=i
COC(=O)c1ccc(NC(=O)C2CC3CCC2C3)cc1 (configuration not stated),i,1.2,.,.,
COC(=O)C1=C(C)N=C2SCCC(=O)N2C1c1ccc(OC(=O)c2ccco2)cc1 (configuration not stated),i,.,52%*,i,
COc1cccc(C(=O)Nc2nc(-c3ccccc3)c(-c3ccccc3)o2)c1,i,2.3,.,.,
C/C=C/c1ccc(OCC(O)CN(C)Cc2ccc(SC)cc2)c(OC)c1 (configuration not stated),i,.,i,i,
CCOC(=O)CSc1nc2c(c(-c3ccc(C)o3)c1C#N)CCCC2,i,7.2*,i,i,CHO-K1 ctr=113*;KCNQ1 pot spec=-6;KCNQ2 pot conf=6.3*;Kir21 spec=-27;KCNQ2 W236L pot=i
CN(C)CCNC(=O)C1CCN(S(=O)(=O)c2ccc3ccccc3c2)CC1,i,0.02,.,.,
CC(=O)Nc1cccc(OCCCNC(=O)C2CCC2)c1,i,.,.,.,
